# Assay results published in PubChem BioAssay (EPA / NIEHS).
# Records with an inconclusive call do not appear. Activity calls are given as the source filed them. How the source made its calls: active means hit-call score of the fitted dose curve at least 0.9, where 1 is the maximum; inconclusive means response in the unintended direction; inactive means score below 0.9.
# Biological target: Estrogen receptor (Homo sapiens) (UniProt P03372)
# Assay: OT_ER_ERaERa_1440: Odyssey Thera (OT) 24-hour HEK293T Protein-Complementation Assay for Estrogen Receptor-alpha/-alpha Homodimer (AID 2283349);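 further: hits raise fluorescence above DMSO for agonists and antagonists alike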
# Procedure, shortened: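 Readout is the rise in mean fluorescence from reporter fragment complementation when ERα LBD (aa 310-547) units dimerize in HEK293T cells. Measured 24 h after dosing and analysed as increase over DMSO control.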
# Estrogen receptor (Homo sapiens), sequence (P03372 whole entry, looked up, the tested form may be a part): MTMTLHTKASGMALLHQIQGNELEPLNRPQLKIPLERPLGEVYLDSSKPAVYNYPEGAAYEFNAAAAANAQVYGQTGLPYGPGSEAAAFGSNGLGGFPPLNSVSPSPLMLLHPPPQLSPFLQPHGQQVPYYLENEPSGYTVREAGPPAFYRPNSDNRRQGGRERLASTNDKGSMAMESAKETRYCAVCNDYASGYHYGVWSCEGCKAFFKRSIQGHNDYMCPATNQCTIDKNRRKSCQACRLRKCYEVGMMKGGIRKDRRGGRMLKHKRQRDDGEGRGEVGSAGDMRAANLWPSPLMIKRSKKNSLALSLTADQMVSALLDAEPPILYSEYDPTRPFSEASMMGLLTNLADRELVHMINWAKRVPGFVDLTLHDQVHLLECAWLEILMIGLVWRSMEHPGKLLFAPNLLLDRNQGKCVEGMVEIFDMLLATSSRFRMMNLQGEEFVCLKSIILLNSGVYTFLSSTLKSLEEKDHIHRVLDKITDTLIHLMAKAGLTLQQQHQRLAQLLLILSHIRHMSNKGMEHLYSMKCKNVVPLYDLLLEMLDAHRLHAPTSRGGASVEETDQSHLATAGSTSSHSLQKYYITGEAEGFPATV
Structure (SMILES),outcome,AC50
O=c1c(O)c(-c2ccc(O)cc2O)oc2cc(O)cc(O)c12,inactive,
CCCCNS(=O)(=O)c1ccc(C)cc1,inactive,
CC(C)=CCCC(C)=CC#N,inactive,
CCCCCCCCC(CO)CCCCCC (stereo not drawn),inactive,
C[Si](C)(C)N[Si](C)(C)C,inactive,
C=CCOC(=O)c1ccc(C(=O)OCC=C)c(C(=O)OCC=C)c1,inactive,
O=C(Nc1ccccc1)c1cc(Cl)ccc1O,inactive,
Cc1cc(C)n(CO)n1,inactive,
CC(C)c1cc(C(C)C)cc(C(C)C)c1,inactive,
CC(C)c1ccc(O)c(C(C)C)c1,inactive,
c1ccc(Nc2cccc3ccccc23)cc1,,63.1 µM (active)
CCCCCC[C@@H](O)C/C=C\CCCCCCCC(=O)OCC(O)CO (stereo partly drawn),inactive,
CCCCCCCCCCCCCCCCCCOS(=O)(=O)O,inactive,
CCCCCCCOC(=O)c1ccc(O)cc1,,12.3 µM (active)
O=C(O)C1CCC(C(=O)O)CC1 (stereo not drawn),inactive,
COc1ccc(-c2coc3cc(O)cc(O)c3c2=O)cc1,,13.7 µM (active)
CC(C)(c1ccccc1)c1ccc(Nc2ccc(C(C)(C)c3ccccc3)cc2)cc1,inactive,
CC(=O)OCc1ccccc1,inactive,
CN(C)c1ccc2nc3ccc(=[N+](C)C)cc-3sc2c1,inactive,
N#Cc1ccc(C(c2ccc(C#N)cc2)n2cncn2)cc1,inactive,
Oc1ccccc1Cc1ccccc1O,inactive,
C=C[Si](OCCOC)(OCCOC)OCCOC,inactive,
CCOC(=O)C1=NOC(c2ccccc2)(c2ccccc2)C1,inactive,
CC(C)(C)C1CCC(=O)CC1,inactive,
CO[Si](C)(C)OC,inactive,
N#Cc1ccc(C2CCCc3cncn32)cc1 (stereo not drawn),inactive,
CCCCCCOC(=O)CCCCC(=O)OCCCCCC,inactive,

# Biological target: Estrogen receptor (Homo sapiens) (UniProt P03372)
# Assay: OT_ER_ERaERa_0480: Odyssey Thera (OT) 8-hour HEK293T Protein-Complementation Assay for Estrogen Receptor-alpha/-alpha Homodimer (AID 2283351);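 further: rise in fluorescence from reassembled reporter fragments on ERα LBD homodimer in nucleus or whole cell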
# Procedure, shortened: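 HEK293T, stable ERα LBD (aa 310-547) PCA homodimer; 8 h compound exposure; fluorescence intensity, laser scanning cytometer; positive fitting direction, DMSO baseline.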
Structure (SMILES),outcome,AC50
O=c1c(O)c(-c2ccc(O)cc2O)oc2cc(O)cc(O)c12,inactive,
CCCCNS(=O)(=O)c1ccc(C)cc1,inactive,
CC(C)=CCCC(C)=CC#N,inactive,
CCCCCCCCC(CO)CCCCCC (stereo not drawn),inactive,
C[Si](C)(C)N[Si](C)(C)C,inactive,
C=CCOC(=O)c1ccc(C(=O)OCC=C)c(C(=O)OCC=C)c1,inactive,
O=C(Nc1ccccc1)c1cc(Cl)ccc1O,inactive,
Cc1cc(C)n(CO)n1,inactive,
CC(C)c1cc(C(C)C)cc(C(C)C)c1,inactive,
CC(C)c1ccc(O)c(C(C)C)c1,inactive,
c1ccc(Nc2cccc3ccccc23)cc1,,35.2 µM (active)
CCCCCC[C@@H](O)C/C=C\CCCCCCCC(=O)OCC(O)CO (stereo partly drawn),inactive,
CCCCCCCCCCCCCCCCCCOS(=O)(=O)O,inactive,
CCCCCCCOC(=O)c1ccc(O)cc1,,12.3 µM (active)
O=C(O)C1CCC(C(=O)O)CC1 (stereo not drawn),inactive,
COc1ccc(-c2coc3cc(O)cc(O)c3c2=O)cc1,,12.3 µM (active)
CC(C)(c1ccccc1)c1ccc(Nc2ccc(C(C)(C)c3ccccc3)cc2)cc1,inactive,
CC(=O)OCc1ccccc1,inactive,
CN(C)c1ccc2nc3ccc(=[N+](C)C)cc-3sc2c1,,50 µM (active)
N#Cc1ccc(C(c2ccc(C#N)cc2)n2cncn2)cc1,inactive,
Oc1ccccc1Cc1ccccc1O,inactive,
C=C[Si](OCCOC)(OCCOC)OCCOC,inactive,
CCOC(=O)C1=NOC(c2ccccc2)(c2ccccc2)C1,inactive,
CCCCCCCCCCCCc1ccc(O)cc1,,2.48 µM (active)
CC(C)(C)C1CCC(=O)CC1,inactive,
CO[Si](C)(C)OC,inactive,
N#Cc1ccc(C2CCCc3cncn32)cc1 (stereo not drawn),inactive,
CCCCCCOC(=O)CCCCC(=O)OCCCCCC,inactive,

# Biological target: Androgen Receptor/SRC-1 Co-activator, AR (gene 367) (UniProt P10275)
# Assay: OT_AR_ARSRC1_0960: Odyssey Thera (OT) 16-hour HEK293T Protein-Complementation Assay for Androgen Receptor/SRC-1 Co-activator (AID 2283353);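 further: actives raise the signal above DMSO so potency reflects increased AR and SRC-1 complex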
# Procedure, shortened: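 Split-Venus PCA, AR/SRC-1 fusions, stable HEK293T; 16 h compound exposure; imaged at 488 and 635 nm; N/C ratio (488 nm channel), min 400 cells/image; positive-direction fit, DMSO baseline.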
# Androgen Receptor/SRC-1 Co-activator, AR (gene 367), sequence (P10275 whole entry, looked up): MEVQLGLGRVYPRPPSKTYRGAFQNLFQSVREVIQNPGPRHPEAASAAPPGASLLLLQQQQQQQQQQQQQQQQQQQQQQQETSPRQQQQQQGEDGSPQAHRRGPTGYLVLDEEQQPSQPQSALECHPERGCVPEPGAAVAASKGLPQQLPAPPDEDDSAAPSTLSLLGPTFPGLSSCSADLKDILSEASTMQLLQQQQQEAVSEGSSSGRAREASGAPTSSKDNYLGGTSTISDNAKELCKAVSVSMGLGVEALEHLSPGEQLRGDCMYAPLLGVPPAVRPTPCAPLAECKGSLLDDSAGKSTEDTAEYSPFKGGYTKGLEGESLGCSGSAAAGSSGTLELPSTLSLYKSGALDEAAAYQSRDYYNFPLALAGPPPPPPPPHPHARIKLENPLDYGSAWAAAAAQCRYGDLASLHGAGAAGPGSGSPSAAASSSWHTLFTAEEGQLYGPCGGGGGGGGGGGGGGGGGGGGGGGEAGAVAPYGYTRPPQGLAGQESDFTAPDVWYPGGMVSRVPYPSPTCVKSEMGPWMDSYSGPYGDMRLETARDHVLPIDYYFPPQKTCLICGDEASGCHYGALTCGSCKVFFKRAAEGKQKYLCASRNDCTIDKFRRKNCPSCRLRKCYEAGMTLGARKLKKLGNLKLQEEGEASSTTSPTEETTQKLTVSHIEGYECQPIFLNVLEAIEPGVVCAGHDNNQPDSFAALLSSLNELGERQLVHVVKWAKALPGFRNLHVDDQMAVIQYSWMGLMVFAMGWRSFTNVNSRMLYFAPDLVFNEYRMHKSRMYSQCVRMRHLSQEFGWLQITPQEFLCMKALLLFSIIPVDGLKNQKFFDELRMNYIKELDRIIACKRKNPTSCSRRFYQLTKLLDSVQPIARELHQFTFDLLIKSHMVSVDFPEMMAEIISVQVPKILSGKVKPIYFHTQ
row,Structure (SMILES),outcome
1,CCCCCC[C@@H](O)C/C=C\CCCCCCCC(=O)OCC(O)CO (stereo partly drawn),inactive
2,CC(=O)OCc1ccccc1,inactive
3,N#Cc1ccc(C(c2ccc(C#N)cc2)n2cncn2)cc1,inactive

# Biological target: Estrogen receptor (Homo sapiens) + Estrogen receptor beta (Homo sapiens) (UniProt P03372+Q92731)
# Assay: OT_ER_ERaERb_1440: Odyssey Thera (OT) 24-hour HEK293T Protein-Complementation Assay for Estrogen Receptor-alpha/-beta Homodimer (AID 2283356);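 further: heteromer of ER alpha and ER beta binding domains; hits raise reporter fluorescence and both agonists and antagonists give an increase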
# Procedure, shortened: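 HEK293T stably expressing a PCA of ER alpha LBD (aa 310-547) and ER beta LBD (aa 263-489). After 24 h compound exposure, mean fluorescence intensity in nucleus (agonists) or nucleus and cytoplasm (antagonists) measured by laser scanning cytometry versus vehicle.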
# Estrogen receptor (Homo sapiens) + Estrogen receptor beta (Homo sapiens), sequence (P03372 whole entry, looked up, the tested form may be a part): as the sequence (P03372 whole entry, looked up, the tested form may be a part) above
# Estrogen receptor (Homo sapiens) + Estrogen receptor beta (Homo sapiens), sequence (Q92731 whole entry, looked up, the tested form may be a part): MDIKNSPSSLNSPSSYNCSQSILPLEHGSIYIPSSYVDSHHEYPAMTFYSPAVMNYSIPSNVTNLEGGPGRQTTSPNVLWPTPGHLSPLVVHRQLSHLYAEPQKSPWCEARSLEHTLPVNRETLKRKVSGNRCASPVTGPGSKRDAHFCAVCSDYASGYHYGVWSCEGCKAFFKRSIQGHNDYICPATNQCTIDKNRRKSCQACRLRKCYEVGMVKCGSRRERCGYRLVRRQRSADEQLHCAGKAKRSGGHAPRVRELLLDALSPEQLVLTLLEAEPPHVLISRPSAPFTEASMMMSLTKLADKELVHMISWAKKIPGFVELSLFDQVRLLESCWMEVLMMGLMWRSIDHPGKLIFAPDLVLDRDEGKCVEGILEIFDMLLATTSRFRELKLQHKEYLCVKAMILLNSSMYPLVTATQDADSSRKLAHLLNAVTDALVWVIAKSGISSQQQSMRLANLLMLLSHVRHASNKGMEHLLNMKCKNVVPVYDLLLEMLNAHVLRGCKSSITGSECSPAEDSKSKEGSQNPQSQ
Structure (SMILES),outcome,AC50
CCCCCCCCC(CO)CCCCCC (stereo not drawn),inactive,
C[Si](C)(C)N[Si](C)(C)C,inactive,
C=CCOC(=O)c1ccc(C(=O)OCC=C)c(C(=O)OCC=C)c1,inactive,
O=C(Nc1ccccc1)c1cc(Cl)ccc1O,,31 µM (active)
CC(C)c1cc(C(C)C)cc(C(C)C)c1,inactive,
CC(C)c1ccc(O)c(C(C)C)c1,inactive,
c1ccc(Nc2cccc3ccccc23)cc1,,47.1 µM (active)
CCCCCCCCCCCCCCCCCCOS(=O)(=O)O,,23.7 µM (active)
CCCCCCCOC(=O)c1ccc(O)cc1,,12.2 µM (active)
O=C(O)C1CCC(C(=O)O)CC1 (stereo not drawn),inactive,
COc1ccc(-c2coc3cc(O)cc(O)c3c2=O)cc1,,5.37 µM (active)
CC(=O)OCc1ccccc1,inactive,
CN(C)c1ccc2nc3ccc(=[N+](C)C)cc-3sc2c1,,12 µM (active)
N#Cc1ccc(C(c2ccc(C#N)cc2)n2cncn2)cc1,inactive,
Oc1ccccc1Cc1ccccc1O,,53.4 µM (active)
CCOC(=O)C1=NOC(c2ccccc2)(c2ccccc2)C1,inactive,
CCCCCCCCCCCCc1ccc(O)cc1,,1.14 µM (active)
CC(C)(C)C1CCC(=O)CC1,inactive,
CO[Si](C)(C)OC,inactive,
CCCCCCOC(=O)CCCCC(=O)OCCCCCC,inactive,
